Reference: PubChem BioAssay (NCATS)
Results filed as inconclusive are left out. A number with no mark means an inactive call. Active and inactive are the calls of the source. Calls come from the whole dose curve; as a rule, active = well fitted curve in the direction sought with a large enough effect; inconclusive = small, poorly fitted or top-dose-only effect, or another doubt; inactive = no such curve, though single readings can be large; an effect the other way counts as inactive or inconclusive.

Assay: Viability qHTS for spleen associated tyrosine kinase inhibitor (SYKi) naive MV4-11 cells (AID 1963823); note: nearly all actives have a fitted effect of over 40% in size; note: potency is the fitted concentration of half-maximal effect
Conditions: MV4-11 AML viability, CellTiter-Glo luminescence, 72 h; series mostly up to 45 µM; viability (% of control): at the top concentration
Outline: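 qHTS, SYK inhibitor-naive MV4-11; 500 cells/well; 72 hr compound exposure, 37 C; CellTiter-Glo added, 10 min RT; luminescence read.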

SMILES | viability (% of control) | Potency
C[C@@]12C[C@@H](c3ccoc3)OC(=O)C1CC[C@]1(C)[C@H]2[C@H]2C=C[C@]1(O)C(=O)O2 (some centres undefined) | 81.4% | 
COC(=O)C12C(=O)C(C)(O)C(=O)C1(C)C(C)=CC1C34CCC(OC3=O)C(C)(C)C4CCC12C (centres undefined) | 75.9% [at 17.3 µM] | 
CC(C)(NC(=O)[C@@H](N)Cc1ccc(O)cc1)C(=O)N[C@@H](Cc1cc2ccccc2[nH]1)C(=O)N[C@@H](Cc1ccccc1)C(=O)O |  | 3.35 µM (active)
CC(C)C1(OO)C=C2C(=O)CC3C(C)(C(=O)O)CCCC3(C)C2CC1 (centres undefined) | 81.7% | 
S=C(NC1CCCCC1)N1CCC(c2cnc[nH]2)CC1 | 74.1% | 
COc1ccn(C)c(=O)c1C#N | 83.1% [at 91.9 µM] | 
O=C1N[C@@H](Cc2ccccc2)CN2CCCC[C@@H]12 | 72.2% | 
c1ccc([C@@H]2C[C@H]2NC2CCNCC2)cc1 | 1.98% | 
C=C(C)[C@@]12O[C@@H]1[C@@]1(C)C(=C[C@H]2O)CC[C@@H](O)[C@@H]1C | 77.6% | 
C=C1[C@@H](C)[C@H]2[C@H](Cc3ccccc3)NC(=O)[C@]23[C@H](OC(C)=O)/C=C/[C@](C)(O)C(=O)[C@@H](C)C/C=C/[C@H]3[C@@H]1O |  | 1.46 µM (active)
CCC(C)(OC(C)=O)C(=O)O[C@H]1[C@H](OC(C)=O)C[C@@H]2[C@@](C)([C@@H]3C[C@H]4C=CO[C@H]4O3)[C@H](C)C[C@H](OC(C)=O)[C@@]2(COC(C)=O)[C@@]12CO2 (some centres undefined) | 80.6% [at 17.3 µM] | 
C[C@@H]1CCC/C=C/[C@H]2C[C@@H](O)C[C@@H]2[C@@H](O)/C=C/C(=O)O1 |  | 0.184 µM (active)
FC(F)(F)c1cccc(C2=CCN(CCc3ccc4ccccc4c3)CC2)c1 | 79.7% | 
CC1=C[C@H]2O[C@@H]3[C@H](O)[C@@H](O)[C@](C)([C@@]2(CO)C[C@@H]1O)[C@]31CO1 |  | 0.82 µM (active)
Nc1ccn(CC(CO)OCP(=O)(O)O)c(=O)n1 (centres undefined) | 80.7% | 
CCC1NC(=O)C2C(Cl)C(Cl)CN2C(=O)C(C(C)O)NC(=O)CC(c2ccccc2)NC(=O)C(CO)NC1=O (centres undefined) | 86.9% [at 17.3 µM] | 
C/C=C(/C)C1C=CC2CC(C)CC(C)C2C1/C(O)=C1\C(=O)NC(CC(C)(O)C(=O)O)C1=O (centres undefined) | 70.3% [at 17.3 µM] | 
C[C@]12C/C(=C/O)C(=O)C[C@@H]1CC[C@@H]1[C@@H]2CC[C@@]2(C)[C@H]1CC[C@]2(C)O |  | 18.8 µM (active)
Oc1ccc2[nH]cc(CCCCN3CC=C(c4ccccc4)CC3)c2c1 |  | 8.41 µM (active)
CCOP(=O)(OCC)Oc1ccc2c(C)cc(=O)oc2c1 | 72.5% | 
CC[C@H]1C2CC3[C@@H]4N(C)c5ccccc5[C@]45C[C@@H]([C@H]2[C@H]5O)N3[C@@H]1O | 59.8% | 

Assay: Cellular viability qHTS for adrenocortical cancer (ACC) cell line SW-13 (AID 1963989);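 note: cells grown in serum-free medium with ITS supplement; % is set by controls: 0 for no effect and ±100 for the full control effect; nearly all actives have a fitted effect of over 65% in size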
Conditions: SW-13 ACC cells viability, CellTiter-Glo, 48 h; activity (max response): hits give low values
Outline: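 SW-13 cells in ITS-supplemented serum-free DMEM were plated overnight, then exposed for 48 h at 37C to compound titrations (up to 46 uM final). Viability was read by CellTiter-Glo luminescence; four-parameter logistic fits gave IC50 and efficacy.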

SMILES | activity (max response)
Fc1cc(Br)ccc1CBr | 13.3%
CC(Cc1ccccc1)NCCCCl (centres undefined) | -2.78%
CN(C)C(=O)Oc1cc(OC(=O)N(C)C)cc(C(O)CNC(C)(C)C)c1 (centres undefined) | -8.28%
NC(=O)c1cc([N+](=O)[O-])cc([N+](=O)[O-])c1 | -5.23%
CNC(C)Cc1ccccc1OC (centres undefined) | -2.94%
COc1ccc2c3c1O[C@H]1[C@H](O)CC[C@H]4[C@@H](C2)N(C)CC[C@@]341 | -5.89%
COP(=O)(OC)OC=C(Cl)Cl | 13.5%
N#CC(O[C@@H]1O[C@H](CO[C@@H]2O[C@H](CO)[C@@H](O)[C@H](O)[C@H]2O)[C@@H](O)[C@H](O)[C@H]1O)c1ccccc1 (some centres undefined) | -16.1%
O=c1n(Cl)c(=O)n(Cl)c(=O)n1Cl | 8.14%
O=[N+]([O-])c1cc([N+](=O)[O-])c2ccccc2c1 | -5.95%
Oc1ccccc1-c1ccccc1 | -7.15%
O=[N+]([O-])c1c(Cl)c(Cl)cc(Cl)c1Cl | -0.162%
CN1CC[C@]23c4c5ccc(O)c4O[C@H]2[C@@H](O)CC[C@H]3[C@H]1C5 | -1.35%
CCCCC(CC)COC(=O)c1ccccc1C(=O)OCC(CC)CCCC (centres undefined) | 14%
O=C1CN=C(c2ccccc2)c2cc([N+](=O)[O-])ccc2N1 | -7.73%
NC(=O)[C@@H](CC1CC1)[C@@H](CCC(F)(F)F)C(=O)N[C@H]1N=C(c2ccccc2)c2cccc(F)c2NC1=O | -14.1%
NC1=NC(=O)C(c2ccccc2)O1 (centres undefined) | 8.75%

Assay: Cellular viability qHTS for adrenocortical cancer (ACC) cell line NCI-H295R (AID 1963990); note: nearly all actives have a fitted effect of over 60% in size; note: potency is the fitted concentration of half-maximal effect;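 for activity change, negative = viability loss: 0% = DMSO only wells and -100% = full killing with cytotoxic reference compound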
Conditions: CellTiter-Glo ATP luminescence, 48 h; series mostly up to 46.1 µM; activity change, negative = viability loss: at the top concentration
Outline: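 Luminescent ATP read-out (CellTiter-Glo, 20 min RT) after 48 h drug exposure of NCI-H295R cells; a titration up to 46 uM final. Data normalized to doxorubicin (100% inhibition) and DMSO (0%); 4-parameter fit gives IC50, max response.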

SMILES | activity change, negative = viability loss | Potency
Fc1cc(Br)ccc1CBr | 0.663% | 
CC(Cc1ccccc1)NCCCCl (centres undefined) | 18.2% | 
CN(C)C(=O)Oc1cc(OC(=O)N(C)C)cc(C(O)CNC(C)(C)C)c1 (centres undefined) | -5.86% | 
NC(=O)c1cc([N+](=O)[O-])cc([N+](=O)[O-])c1 |  | 3.66 µM (active)
CNC(C)Cc1ccccc1OC (centres undefined) | 0.47% | 
COc1ccc2c3c1O[C@H]1[C@H](O)CC[C@H]4[C@@H](C2)N(C)CC[C@@]341 | -16.4% [at 92.7 µM] | 
COP(=O)(OC)OC=C(Cl)Cl | 10.7% | 
N#CC(O[C@@H]1O[C@H](CO[C@@H]2O[C@H](CO)[C@@H](O)[C@H](O)[C@H]2O)[C@@H](O)[C@H](O)[C@H]1O)c1ccccc1 (some centres undefined) | -13.6% | 
O=c1n(Cl)c(=O)n(Cl)c(=O)n1Cl | -8.59% | 
O=[N+]([O-])c1cc([N+](=O)[O-])c2ccccc2c1 | 5.2% [at 92.7 µM] | 
Oc1ccccc1-c1ccccc1 | -10.3% | 
CN1CC[C@]23c4c5ccc(O)c4O[C@H]2[C@@H](O)CC[C@H]3[C@H]1C5 | -6.35% [at 92.7 µM] | 
CC1Sc2c(C(=O)O)c(=O)c3cc(F)c(N4CCNCC4)cc3n21 (centres undefined) | -3.55% | 
CCCCC(CC)COC(=O)c1ccccc1C(=O)OCC(CC)CCCC (centres undefined) | 2.56% [at 92.7 µM] | 
O=C1CN=C(c2ccccc2)c2cc([N+](=O)[O-])ccc2N1 | -9.43% | 
NC1=NC(=O)C(c2ccccc2)O1 (centres undefined) | 1.53% | 
